Hit rate of the full screen: of about 52,000 compounds, about 4,300 (8.3%) were called active. Shown is part of a subset that was picked to be rich in actives. Values without a mark were called inactive. No stated cut-off is given here; in the data, active means survival mostly below about 52% (no sharp cut-off); inactive means mostly above about 56%.
What follows are molecules tested on DeltatarO mutant (assay: growth inhibition of S. aureus wild type versus tarO mutant, primary screen, teichoic acid synthesis inhibitors, RN4220, OD600 (AID 463173)). Conditions: OD600, 18 h, hits give low values, screened at 18.75 µg/mL (by protocol).
Work on `CCc1ccc(OCC(=O)Nc2ccc(Cl)c(-c3nc4ncccc4o3)c2)cc1` yielded a survival of 47%. `CC1Cc2ccccc2N1C(=O)c1cnsn1` (stereo not given) showed a survival of 97%. For `COc1ccccc1CNC(=O)Cn1nc(C)n2cccc2c1=O`, the survival was 94%. Work on `CC(CCc1ccccc1)NC(=O)CSc1n[nH]c(-c2ccccc2)n1` (stereo not given) yielded a survival of 94%. For `COc1ccc(CCN2C(=O)CN(C3CCCCCC3)C(=O)C2c2ccc(OC(C)C)c(OC)c2)cc1OC` (stereo not given), the survival was 89%. `CCOC(=O)c1c(NC(=O)c2cc(CC(C)C)on2)sc(C(C)=O)c1C` was tested, and the survival was 54% (active). For `COc1cc2nc(SCc3cccc(Cl)c3)n3nc(CCn4nc(C)cc4C)nc3c2cc1OC`, the survival was 79%. Work on `CCN(CC)S(=O)(=O)c1ccc2c(c1)nc(CN(C)C(=O)Nc1ccc(C)c(Cl)c1)n2C` yielded a survival of 86%. `CCN(CC)CCSc1nc2ccc(OC)cc2[nH]1` was tested, and the survival was 70% (active). With `CCOC(=O)N1N=C(C)CC1(O)c1ccccc1` (stereo not given) the survival was 90%. Molecule `CCOc1ccc(-n2ccnc2SCC(=O)Nc2cccc3ccccc23)cc1` has a survival of 68%. Molecule `COC(=O)c1sccc1S(=O)(=O)N1CCN(c2ccccc2OC)CC1` has a survival of 74%. Molecule `Cc1ccc(-c2nc(CS(=O)(=O)CC(=O)N3CCN(c4cccc(C)c4C)CC3)c(C)o2)cc1` has a survival of 116%. Work on `Cn1nc(C(=O)N2CCN(c3ccc(Cl)cc3)CC2)c2c1-c1ccccc1S(=O)(=O)C2` yielded a survival of 51%. In the case of `O=C(Cn1nc(-c2ccccc2)c2cnc3ccccc3c21)Nc1ccccc1`, the survival is reported as 76%. `Cc1cccc(N(C)S(=O)(=O)c2nnc(NC(=O)C(C)Oc3ccccc3)s2)c1` (stereo not given) showed a survival of 54%. `CCOC(=O)c1ccc2oc(=O)n(Cc3ccccc3)c2c1` gave a survival of 83%. Molecule `Cn1c(=O)n(C)c2cc(NC(=O)C(F)(F)F)ccc21` has a survival of 94%. `COC(=O)c1ccc(-n2c(CCC(=O)O)ccc2-c2ccc(C)cc2)cc1` showed a survival of 49%. For `CCOc1ccc(OCC)c(NC(=O)C2CCN(S(=O)(=O)c3ccc(Br)s3)CC2)c1`, the survival was 80%. With `Cc1ccc(NC(=O)C2CCCN2S(=O)(=O)c2ccc3nc(-c4ccccc4)[nH]c3c2)cc1F` (stereo not given) the survival was 71%. `CCCCN(CC)CCCNC(=O)c1cn(CC)c2ccc(S(=O)(=O)N3CCOCC3)cc2c1=O` gave a survival of 89%. With `COCCn1c(C)cc(O)c(C(c2ccc(OC)cc2)N2CCN(c3ccccc3)CC2)c1=O` (stereo not given) the survival was 58%. For `CCC(Cc1ccccc1)NC(=O)CN1C(=O)COc2ccc(S(=O)(=O)N3CCCCCC3)cc21` (stereo not given), the survival was 113%. `CC(=O)Nc1c(C)nn(-c2ccccc2)c1N1CCC(C(=O)NCc2ccccc2Cl)CC1` was tested, and the survival was -2% (active). Molecule `Cc1ccc(C)c(N2CCN(C(=O)Cn3cnc4nc5c(cc4c3=O)CCCC5)CC2)c1` has a survival of 87%. Molecule `CCN1C(=O)C2(c3ccccc31)c1c(oc3ccc(C)cc3c1=O)C(=O)N2CCCOC(C)C` (stereo not given) has a survival of 49%. `CSc1ncc(C(=O)N2CCN(c3cccc(C(F)(F)F)c3)CC2)c(C)n1` showed a survival of 69%. `Cn1c(=O)c2c(-c3ccccc3)n3c(c2n(C)c1=O)C(c1cccc([N+](=O)[O-])c1)Nc1ccccc1-3` (stereo not given) was tested, and the survival was 53%. `O=C(Cn1c(=O)nc(-c2ccccc2)c2ccccc21)NCCc1ccc(Cl)cc1` gave a survival of 70%. For `COc1ccc(/C=C/C(=O)Nc2ccc3nc(N4CCC(C)CC4)cc(C)c3c2)cc1`, the survival was 51% (active). For `CC(=O)N1C(=O)/C(=C2\SC(=S)N(C(C)C(=O)O)C2=O)c2ccccc21` (stereo not given), the survival was 112%. For `CCCCn1c(=O)nc2n(-c3ccc(F)cc3)c3ccccc3cc-2c1=O`, the survival was 41% (active). `Cc1cccc(CCNC(=O)CCc2c(C)nc3c(c(C)nn3-c3ccccc3)c2C)c1` was tested, and the survival was 48% (active). Molecule `N#Cc1c[nH]n2c(=O)cc(Cc3ccccc3)nc12` has a survival of 68%.

Source: PubChem BioAssay AID463173 (ICCB-Longwood Screening Facility, Harvard Medical School, 2010)
